{"source": "the supplement of paper PMC8387472", "note": "Where a name gives a salt, the structure may show the parent alone. ± gives the standard deviation of the averaged measurements."}
{"system": "mESC LDLR-Dup GFP reporter (SpCas9 MH-deletion repair)", "test": "fraction of GFP+ cells relative to DMSO control (fold change); higher = more MH-deletion repair to in-frame LDLR (or more editing)", "conditions": "2 µM; 7 days post-transfection"}
{"smiles": "O=c1nc(N2CCOCC2)oc2c(-c3cccc4c3sc3ccccc34)cccc12", "fraction of GFP+ cells": "0.761 ± 0.24"}
{"smiles": "CCCCCCCCC/C(=C\\C1=C(C)C(=O)C(OC)=C(OC)C1=O)C(=O)O", "fraction of GFP+ cells": "1.19 ± 0.5"}
{"smiles": "CNNCc1ccc(C(=O)NC(C)C)cc1", "note": "[Procarbazine HCl]", "fraction of GFP+ cells": "1.04 ± 0.053"}
{"smiles": "Cn1c(=O)cc(C(=O)Nc2ccc3c(c2)OCCO3)c2ccccc21", "fraction of GFP+ cells": "0.931 ± 0.27"}
{"smiles": "CCn1cc(C(=O)O)c(=O)c2cc(F)c(N3CCN(C)CC3)cc21", "note": "[Pefloxacin Mesylate Dihydrate]", "fraction of GFP+ cells": "1.13 ± 0.09"}
{"smiles": "Nc1nc(F)nc2c1ncn2[C@@H]1O[C@H](COP(=O)(O)O)[C@@H](O)[C@@H]1O", "note": "[Fludarabine Phosphate]", "fraction of GFP+ cells": "0.855 ± 0.23"}
{"smiles": "O=c1cc(N2CCOCC2)oc2c(-c3cccc4c3sc3ccccc34)cccc12", "fraction of GFP+ cells": "0.732 ± 0.4"}
{"smiles": "CC1=C(C(=O)Nc2ccc3[nH]ncc3c2)C(c2ccc(F)cc2)NC(=O)N1", "note": "(centres undefined)", "fraction of GFP+ cells": "1.53 ± 0.42"}
{"smiles": "COc1ccc(Cn2ccc3ccc(C(=O)NO)cc32)cc1", "fraction of GFP+ cells": "0.5 ± 0.072"}
{"smiles": "O=C1C[C@@H](c2ccc(O)cc2)Oc2cc(O)cc(O)c21", "note": "[Naringenin]", "fraction of GFP+ cells": "0.997 ± 0.18"}
{"smiles": "N#Cc1ccc2ncnc(NCCc3ccccc3)c2c1", "note": "[Senexin A]", "fraction of GFP+ cells": "0.863 ± 0.11"}
{"smiles": "CCCC(CCC)C(=O)O", "note": "[Divalproex Sodium]", "fraction of GFP+ cells": "0.742 ± 0.1"}
{"smiles": "CN(CCOc1ccc(CC2SC(=O)NC2=O)cc1)c1ccccn1", "note": "(centres undefined) [Rosiglitazone maleate]", "fraction of GFP+ cells": "1.52 ± 0.23"}
{"smiles": "COc1ccc(-c2oc3c(CC=C(C)C)c(O[C@@H]4O[C@H](CO)[C@@H](O)[C@H](O)[C@H]4O)cc(O)c3c(=O)c2O[C@@H]2O[C@@H](C)[C@H](O)[C@@H](O)[C@H]2O)cc1", "note": "[Icariin]", "fraction of GFP+ cells": "1.26 ± 0.2"}
{"smiles": "O=C(O)c1cc(=O)[nH]c(=O)[nH]1", "note": "[Orotic acid (6-Carboxyuracil)]", "fraction of GFP+ cells": "0.847 ± 0.26"}
{"smiles": "NC(=O)c1ccc(I)c([N+](=O)[O-])c1", "note": "[Iniparib (BSI-201)]", "fraction of GFP+ cells": "1.03 ± 0.039"}
{"smiles": "CC(C)(O)C1CCC(C)(C2C(O)CC3(C)C4CC(O)C5C(C)(C)C(O)CCC56CC46CCC23C)O1", "note": "(centres undefined) [Cyclogalegenol]", "fraction of GFP+ cells": "0.875 ± 0.24"}
{"smiles": "CC1=C(C(=O)Nc2cc3cn[nH]c3cc2F)C(c2ccc(C(F)(F)F)cc2)CC(=O)N1", "note": "(centres undefined)", "fraction of GFP+ cells": "1.27 ± 0.48"}
{"smiles": "O=C(CCCCCCNC(=O)c1cnc(N(c2ccccc2)c2ccccc2Cl)nc1)NO", "note": "[Citarinostat (ACY-241)]", "fraction of GFP+ cells": "0.902 ± 0.074"}
{"smiles": "C#CCC(Cc1cnc2nc(N)nc(N)c2n1)c1ccc(C(=O)N[C@@H](CCC(=O)O)C(=O)O)cc1", "note": "(some centres undefined) [Pralatrexate]", "fraction of GFP+ cells": "1.43 ± 0.46"}
{"smiles": "Cc1cnc(-c2ccccc2C(C)C)nc1NCc1ccc(-n2ccnn2)cc1", "fraction of GFP+ cells": "0.373 ± 0.22"}
{"smiles": "NC(=O)c1cccnc1", "note": "[Nicotinamide (Vitamin B3)]", "fraction of GFP+ cells": "1.74 ± 0.82"}
{"smiles": "O=c1[nH]c(=O)n(C2CCCO2)cc1F", "note": "(centres undefined)", "fraction of GFP+ cells": "1.06 ± 0.28"}
{"smiles": "C[C@H](CN(C)C)Oc1nc(Nc2cc3cccc(Cl)c3cn2)cnc1C#N", "fraction of GFP+ cells": "1.28 ± 0.15"}
{"smiles": "O=C(O)c1cc2cccc([N+](=O)[O-])c2[nH]1", "fraction of GFP+ cells": "1.04 ± 0.19"}
{"smiles": "NC1CCN(c2c(F)cc3c(=O)c(C(=O)O)cn(C4CC4)c3c2Cl)C1", "note": "(centres undefined) [Clinafloxacin]", "fraction of GFP+ cells": "0.685 ± 0.25"}
{"smiles": "COc1c(O)cc(O)c2c(=O)cc(-c3ccccc3)oc12", "note": "[Wogonin]", "fraction of GFP+ cells": "0.728 ± 0.15"}
{"smiles": "O=C(O)c1cn(C2CC2)c2cc(N3CCNCC3)c(F)cc2c1=O", "note": "[Ciprofloxacin]", "fraction of GFP+ cells": "1.01 ± 0.28"}
{"smiles": "Oc1nc(-c2ccc(C(F)(F)F)cc2)nc2c1CSCC2", "fraction of GFP+ cells": "0.752 ± 0.014"}
{"smiles": "C=C1C(=O)O[C@H]2[C@H]1CC/C(C)=C/CC[C@@]1(C)O[C@@H]21", "note": "[(-)-Parthenolide]", "fraction of GFP+ cells": "0.606 ± 0.018"}
{"smiles": "Nc1[nH]cnc2ncnc1-2", "note": "[Adenine HCl]", "fraction of GFP+ cells": "1.31 ± 0.32"}
{"smiles": "CC(=O)c1cc([N+](=O)[O-])c(Sc2cccc(Cl)c2Cl)s1", "fraction of GFP+ cells": "0.919 ± 0.038"}
{"smiles": "COc1cc(Cc2cnc(N)nc2N)cc(OC)c1OC", "note": "[Trimethoprim]", "fraction of GFP+ cells": "0.773 ± 0.079"}
{"smiles": "CN(C)Cc1ccc(-c2nc3cccc4c3n2CCNC4=O)cc1", "fraction of GFP+ cells": "0.517 ± 0.015"}
{"smiles": "O=c1ccn([C@@H]2O[C@H](CO)[C@@H](O)[C@H]2O)c(=O)[nH]1", "note": "[Uridine]", "fraction of GFP+ cells": "1.24 ± 0.54"}
{"smiles": "Nc1nc2n[nH]nc2c(=O)[nH]1", "note": "[Azaguanine-8]", "fraction of GFP+ cells": "1.43 ± 0.23"}
{"smiles": "CCCCCOC(=O)Nc1nc(=O)n([C@@H]2O[C@H](C)[C@@H](O)[C@H]2O)cc1F", "note": "[Capecitabine]", "fraction of GFP+ cells": "0.922 ± 0.39"}
{"smiles": "COc1c2ccoc2cc2oc(=O)ccc12", "note": "[Bergapten]", "fraction of GFP+ cells": "0.969 ± 0.32"}
{"smiles": "CC1=CC(=O)c2ccccc2C1=O", "note": "[Menadione]", "fraction of GFP+ cells": "1.27 ± 0.36"}
